# Data reported in PubChem BioAssay AID624498 (National Center for Advancing Translational Sciences (NCATS), 2012).
# Activity calls are given as the source filed them.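 Rule for the calls: active = a band for the stress protein GRP78 appears on a western blot of treated cells; inactive = no band seen on the blot.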
# Assay: Hit Validation Western Blot Assay for Inducers of ERSR: Assessment of GRP78 Upregulation
# Conditions: cells, 4-24 h
# Source text: Primary protein unfolding takes place for many diseases, including diabetes and hypoxia, , and triggers a reaction in the cells called ER stress response (ERSR). ). ERSR is designed as a repair mechanism, but ultimately leads to cell death via apoptosis if conditions triggering protein unfolding persist (1). The molecular clue to ERSR activation is the enhancement of the expression of key molecular chaperones, including the glucose regulated protein (GRP) 78. GRP78 is the main sensor for protein folding and the main actuator of the ERSR. In a collaboration between the Southern Research Institute and the NIH Chemical Genomics Center, a cell based screen was developed that reliably uses GRP78 as a sensor to identify small molecules as inducers of ERSR. In resting conditions, GRP78 binds proteins and acts as a natural repressor. Once unfolded proteins are present in the ER, GRP78 releases some of the repressors and binds to the unfolded proteins. The release of the repressors executes the ERSR program. Using a human glioma cell line in a miniaturized, luminescent format, a high-throughput screen was developed to identify actuators of the ERSR. In this assay, hits identified in the primary ERSR screen were characterized for their effects on wild type GRP78 upregulation using a western blot secondary assay. NIH Chemical Genomics Center [NCGC] […]
row,Compound,outcome
1,Cc1noc(C)c1C(=O)N1CCC2(CCCN(C(c3ccccc3)c3ccccc3)C2)CC1,active; yes
